Test results reported in PubChem BioAssay AID1159580 (chemical genetic matrix, 2015).
Hit rate of the full screen: of about 5,500 compounds, about 2,000 (36%) were called active. Inconclusive results (about 18%) are left out. Rule as the data show it: active = normalized growth mostly below about 0.91 (no sharp cut-off); inconclusive = no clear call, values can overlap the other calls; inactive = mostly above about 0.92. The list shows a part of the results.

Assay: chemical genetic growth profiling, strain panel (AID 1159580);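 also: tested at 20 µM; growth read once vehicle control cultures reached saturation at 30 °C; 1 = growth at the plate median or of vehicle wells; lower values mean less growth of the strain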
Settings: growth OD

Measured: normalized growth

C=CC(C1=CC(=O)C(OC)=CC1=O)c1ccccc1 (configuration not stated)
inactive: S. cerevisiae deletion strains, locus YKL009W, strain mrt4, hits give low values 0.905 | S. cerevisiae deletion strains, locus YKL068W, hits give low values 0.977 | S. cerevisiae deletion strains, locus YKL085W, strain MDH1 (second series), hits give low values 0.954 | S. cerevisiae deletion strains, locus YKL085W, strain MDH1, hits give low values 0.954 | S. cerevisiae deletion strains, locus YKR026C, strain gcn3, hits give low values 0.987 | S. cerevisiae deletion strains, locus YKR091W, strain srl3, hits give low values 0.995 | S. cerevisiae deletion strains, locus YLL041C, strain sdh2, hits give low values 0.978 | S. cerevisiae deletion strains, locus YLR058C, strain SHM2, hits give low values 0.953 | S. cerevisiae deletion strains, locus YLR102C, strain apc9, hits give low values 0.949 | S. cerevisiae deletion strains, locus YLR268W, strain sec22, hits give low values 0.888 | S. cerevisiae deletion strains, locus YLR357W, strain rsc2, hits give low values 1.04 | S. cerevisiae deletion strains, locus YLR370C, strain arc18, hits give low values 0.949 | S. cerevisiae deletion strains, locus YLR371W, strain rom2, hits give low values 0.937 | S. cerevisiae deletion strains, locus YLR384C, strain iki3, hits give low values 0.978 | S. cerevisiae deletion strains, locus YML016C, strain PPZ1, hits give low values 0.959 | S. cerevisiae deletion strains, locus YML124C, strain tub3, hits give low values 0.963 | S. cerevisiae deletion strains, locus YMR058W, strain fet3, hits give low values 0.921 | S. cerevisiae deletion strains, locus YMR078C, strain ctf18, hits give low values 0.928 | S. cerevisiae deletion strains, locus YMR129W, hits give low values 0.988 | S. cerevisiae deletion strains, locus YMR231W, strain pep5, hits give low values 1.01 | S. cerevisiae deletion strains, locus YMR263W, strain SAP30, hits give low values 0.926 | S. cerevisiae deletion strains, locus YMR307W, strain GAS1, hits give low values 0.864 | S. cerevisiae deletion strains, locus YNL067W, strain RPL9B, hits give low values 0.873 | S. cerevisiae deletion strains, locus YNL128W, strain TEP1, hits give low values 0.906 | S. cerevisiae deletion strains, locus YNL153C, strain GIM3, hits give low values 0.972 | S. cerevisiae deletion strains, locus YNL183C, strain NPR1, hits give low values 0.871 | S. cerevisiae deletion strains, locus YNL250W, strain rad50, hits give low values 0.956 | S. cerevisiae deletion strains, locus YNL271C, strain bni1, hits give low values 0.958 | S. cerevisiae deletion strains, locus YNL298W, strain CLA4, hits give low values 0.919 | S. cerevisiae deletion strains, locus YNL322C, strain KRE1 (second series), hits give low values 0.969 | S. cerevisiae deletion strains, locus YNL322C, strain KRE1, hits give low values 0.928 | S. cerevisiae deletion strains, locus YNR049C, strain mso1, hits give low values 0.992 | S. cerevisiae deletion strains, locus YNR052C, strain pop2, hits give low values 0.954 | S. cerevisiae deletion strains, locus YOL006C, strain TOP1, hits give low values 0.69 | S. cerevisiae deletion strains, locus YOL012C, strain htz1 0.631 | S. cerevisiae deletion strains, locus YOR001W, strain rrp6, hits give low values 0.943 | S. cerevisiae deletion strains, locus YOR061W, strain CKA2, hits give low values 0.956 | S. cerevisiae deletion strains, locus YOR069W, strain VPS5, hits give low values 0.958 | S. cerevisiae deletion strains, locus YOR080W, strain dia2, hits give low values 0.996 | S. cerevisiae deletion strains, locus YOR083W, strain WHI5, hits give low values 0.905 | S. cerevisiae deletion strains, locus YOR136W, strain idh2, hits give low values 0.942 | S. cerevisiae deletion strains, locus YOR144C, strain elg1, hits give low values 0.973 | S. cerevisiae deletion strains, locus YOR265W, strain rbl2, hits give low values 0.93 | S. cerevisiae deletion strains, locus YOR290C, strain snf2, hits give low values 0.89 | S. cerevisiae deletion strains, locus YOR316C, strain cot1, hits give low values 0.96 | S. cerevisiae deletion strains, locus YPL055C, strain LGE1, hits give low values 0.816 | S. cerevisiae deletion strains, locus YPL106C, strain sse1, hits give low values 1.03 | S. cerevisiae deletion strains, locus YPL241C, strain CIN2, hits give low values 0.962 | S. cerevisiae deletion strains, locus YPR119W, strain clb2, hits give low values 0.966 | S. cerevisiae deletion strains, locus YPR141C, strain kar3, hits give low values 0.971 | S. cerevisiae deletion strains, locus YPR167C, strain met16, hits give low values 0.959
active: S. cerevisiae deletion strains, locus YJR075W, strain HOC1, hits give low values 0.88 | S. cerevisiae deletion strains, locus YKL160W, strain elf1, hits give low values 0.79 | S. cerevisiae deletion strains, locus YKL190W, strain CNB1, hits give low values 0.866 | S. cerevisiae deletion strains, locus YKR001C, strain vps1, hits give low values 0.774 | S. cerevisiae deletion strains, locus YLL001W, strain dnm1, hits give low values 0.885 | S. cerevisiae deletion strains, locus YLL026W, hits give low values 0.85 | S. cerevisiae deletion strains, locus YLR027C, strain aat2, hits give low values 0.808 | S. cerevisiae deletion strains, locus YLR039C, strain RIC1, hits give low values 0.519 | S. cerevisiae deletion strains, locus YLR113W, strain HOG1, hits give low values 0.663 | S. cerevisiae deletion strains, locus YLR221C, strain rsa3, hits give low values 0.734 | S. cerevisiae deletion strains, locus YLR258W, strain gsy2, hits give low values 0.875 | S. cerevisiae deletion strains, locus YLR262C, strain YPT6 (second series), hits give low values 0.518 | S. cerevisiae deletion strains, locus YLR262C, strain YPT6, hits give low values 0.405 | S. cerevisiae deletion strains, locus YLR320W, strain mms22, hits give low values 0.379 | S. cerevisiae deletion strains, locus YLR330W, strain CHS5, hits give low values 0.912 | S. cerevisiae deletion strains, locus YLR342W, strain FKS1 (second series), hits give low values 0.603 | S. cerevisiae deletion strains, locus YLR342W, strain FKS1, hits give low values 0.79 | S. cerevisiae deletion strains, locus YLR418C, strain cdc73, hits give low values 0.774 | S. cerevisiae deletion strains, locus YML032C, strain rad52, hits give low values 0.883 | S. cerevisiae deletion strains, locus YML120C, strain ndi1, hits give low values 0.864 | S. cerevisiae deletion strains, locus YMR125W, strain sto1, hits give low values 0.852 | S. cerevisiae deletion strains, locus YMR205C, strain PFK2, hits give low values 0.784 | S. cerevisiae deletion strains, locus YMR223W, strain ubp8, hits give low values 0.84 | S. cerevisiae deletion strains, locus YNL071W, strain lat1, hits give low values 0.213 | S. cerevisiae deletion strains, locus YNL209W, strain ssb2, hits give low values 0.908 | S. cerevisiae deletion strains, locus YNL233W, strain BNI4, hits give low values 0.808 | S. cerevisiae deletion strains, locus YNL248C, strain rpa49, hits give low values 0.842 | S. cerevisiae deletion strains, locus YNL307C, strain MCK1, hits give low values 0.302 | S. cerevisiae deletion strains, locus YOL147C, strain pex11, hits give low values 0.926 | S. cerevisiae deletion strains, locus YOR070C, strain gyp1, hits give low values 0.79 | S. cerevisiae deletion strains, locus YOR106W, strain vam3, hits give low values 0.739 | S. cerevisiae deletion strains, locus YOR184W, strain ser1, hits give low values 0.536 | S. cerevisiae deletion strains, locus YOR231W, strain MKK1, hits give low values 0.853 | S. cerevisiae deletion strains, locus YOR270C, strain vph1, hits give low values 0.761 | S. cerevisiae deletion strains, locus YPL051W, strain arl3, hits give low values 0.737 | S. cerevisiae deletion strains, locus YPL078C, strain atp4, hits give low values 0.868 | S. cerevisiae deletion strains, locus YPL240C, strain hsp82, hits give low values 0.904 | S. cerevisiae deletion strains, locus YPL256C, strain CLN2, hits give low values 0.75 | S. cerevisiae deletion strains, locus YPR163C, strain tif3, hits give low values 0.766 | S. cerevisiae deletion strains, strain wtn01, hits give low values 0.846 | S. cerevisiae strains, strain wild type, hits give low values 0.805
